In a collection of fitness landscapes (doi:10.1038/s41467-024-54723-y):
Over roughly 18,000 sequences, “TetR repression strength (sort-seq, GFP reporter)” has its median near 0.23; the highest 2% begin near 0.68. The sample holds the highest values, similar sequences and a random draw of the others, so the mix is not that of the screen.

Each sequence was assayed against TetR (class B, Tn10) (UniProt P04483) (assay: TetR repression strength (sort-seq, GFP reporter) (relative to tetO2 = 1); higher = stronger repression). Conditions: E. coli.
Chain of TetR (class B, Tn10) (P04483 whole entry): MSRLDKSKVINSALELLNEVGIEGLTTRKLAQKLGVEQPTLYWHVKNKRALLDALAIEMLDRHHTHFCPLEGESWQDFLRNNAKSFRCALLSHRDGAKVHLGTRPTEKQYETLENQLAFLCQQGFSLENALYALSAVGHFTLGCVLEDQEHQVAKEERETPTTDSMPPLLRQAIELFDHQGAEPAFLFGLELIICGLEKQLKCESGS
How it was run: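 E. coli SIG10-MAX carried a low-copy plasmid library with eight randomized operator positions between a constitutive promoter and sfGFP, with TetR constitutively expressed. Cells grew 5 h at 37 °C in LB with 50 µg/mL chloramphenicol, then 10^6 cells were FACS-sorted into 13 fluorescence bins, each Illumina-sequenced. Repression strength is the top bin index plus one minus the read-weighted mean bin, divided by the wild-type operator value. Three independent transformations; variants with ≥30 reads in all replicates and CV ≤0.5 were averaged.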

Q: How did the TetR repression strength turn out when TCCCCTTAAGTGGTAGAGA was run?
A: 0.201

Q: Which TetR repression strength does the source give for TCCCGTGCAGTGACCGAGA here?
A: 0.709

Q: For TCCCCATGAGTCGTCGAGA, which TetR repression strength is on record?
A: 0.214

Q: Which TetR repression strength does the source give for TCCCATGGAGTTCGAGAGA here?
A: 0.0732

Q: Which TetR repression strength does the source give for TCCCGCTTAGTTAGGGAGA here?
A: 1.02

Q: How did the TetR repression strength turn out when TCCCGCATAGTACGTGAGA was run?
A: 0.273

Q: How did the TetR repression strength turn out when TCCCTGCTAGTGGCAGAGA was run?
A: 0.119

Q: With TCCCTATTAGTTTGCGAGA as the sequence, how does the TetR repression strength read?
A: 0.417

Q: How did the TetR repression strength turn out when TCCCAGGAAGTCGTTGAGA was run?
A: 0

Q: For TCCCGTTGAGTCGATGAGA, which TetR repression strength is on record?
A: 0.335

Q: How did the TetR repression strength turn out when TCCCCCCGAGTAAGTGAGA was run?
A: 0.278

Q: With TCCCAGGTAGTGGCGGAGA as the sequence, how does the TetR repression strength read?
A: 0.176

Q: Which TetR repression strength does the source give for TCCCATCCAGTCAATGAGA here?
A: 0.0518

Q: For TCCCGATCAGTGACCGAGA, which TetR repression strength is on record?
A: 0.715

Q: Which TetR repression strength does the source give for TCCCCTAAAGTACAGGAGA here?
A: 0.0737

Q: For TCCCGCTAAGTAGGCGAGA, which TetR repression strength is on record?
A: 0.0386

Q: For TCCCCTCCAGTTCTGGAGA, which TetR repression strength is on record?
A: 0.342

Q: For TCCCTGGGAGTCGAAGAGA, which TetR repression strength is on record?
A: 0.196

Q: TCCCGTCCAGTGCTGGAGA was tested. Which TetR repression strength did it give?
A: 0.212

Q: How did the TetR repression strength turn out when TCCCTAGAAGTTGCGGAGA was run?
A: 1.2

Q: TCCCGATGAGTCAGTGAGA was tested. Which TetR repression strength did it give?
A: 0.38

Q: How did the TetR repression strength turn out when TCCCACTGAGTTGGAGAGA was run?
A: 0.16

Q: Which TetR repression strength does the source give for TCCCCCGCAGTCCCTGAGA here?
A: 0.333

Q: For TCCCATCTAGTTGGAGAGA, which TetR repression strength is on record?
A: 0.371

Q: Which TetR repression strength does the source give for TCCCGAGAAGTGATAGAGA here?
A: 0.425

Q: Which TetR repression strength does the source give for TCCCTTCAAGTTCTGGAGA here?
A: 1.03

Q: TCCCTGGCAGTGATAGAGA was tested. Which TetR repression strength did it give?
A: 0.489

Q: With TCCCTCAGAGTTCCAGAGA as the sequence, how does the TetR repression strength read?
A: 0.313

Q: TCCCTAAGAGTCCTCGAGA was tested. Which TetR repression strength did it give?
A: 0.353

Q: TCCCGTTGAGTGTTGGAGA was tested. Which TetR repression strength did it give?
A: 1.1

Q: For TCCCTCTCAGTGATAGAGA, which TetR repression strength is on record?
A: 0.866

Q: For TCCCATCCAGTGATAGAGA, which TetR repression strength is on record?
A: 0.626

Q: Which TetR repression strength does the source give for TCCCAACTAGTCGACGAGA here?
A: 0.701

Q: With TCCCCACCAGTGAGGGAGA as the sequence, how does the TetR repression strength read?
A: 0.933

Q: How did the TetR repression strength turn out when TCCCACCGAGTTTTTGAGA was run?
A: 0.46

Q: Which TetR repression strength does the source give for TCCCGATAAGTGGCCGAGA here?
A: 0.171

Q: TCCCCACCAGTATCAGAGA was tested. Which TetR repression strength did it give?
A: 0.697

Q: How did the TetR repression strength turn out when TCCCCGACAGTGACTGAGA was run?
A: 0.207

Q: Which TetR repression strength does the source give for TCCCCACGAGTTCAGGAGA here?
A: 0.271

Q: With TCCCAACGAGTCGACGAGA as the sequence, how does the TetR repression strength read?
A: 0.696

Q: For TCCCGGCGAGTAGAAGAGA, which TetR repression strength is on record?
A: 0.418

Q: With TCCCTGACAGTTGGCGAGA as the sequence, how does the TetR repression strength read?
A: 0.301

Q: Which TetR repression strength does the source give for TCCCCTTGAGTGGACGAGA here?
A: 0.325

Q: How did the TetR repression strength turn out when TCCCCTATAGTGGTGGAGA was run?
A: 0.201

Q: Which TetR repression strength does the source give for TCCCAAGGAGTGGGTGAGA here?
A: 0.185

Q: For TCCCAGAAAGTGGCGGAGA, which TetR repression strength is on record?
A: 0.316

Q: How did the TetR repression strength turn out when TCCCGTTTAGTAGTTGAGA was run?
A: 0.028

Q: For TCCCGGGTAGTCTGAGAGA, which TetR repression strength is on record?
A: 0.147

Q: How did the TetR repression strength turn out when TCCCGGTGAGTATGCGAGA was run?
A: 1.15

Q: With TCCCCCACAGTGGATGAGA as the sequence, how does the TetR repression strength read?
A: 0.294

Q: How did the TetR repression strength turn out when TCCCTAACAGTGAGTGAGA was run?
A: 0.514

Q: With TCCCGGATAGTAGCGGAGA as the sequence, how does the TetR repression strength read?
A: 0.329

Q: TCCCTTTGAGTATGGGAGA was tested. Which TetR repression strength did it give?
A: 0.0551

Q: TCCCTTCGAGTGATTGAGA was tested. Which TetR repression strength did it give?
A: 0.73

Q: With TCCCTTTAAGTTGACGAGA as the sequence, how does the TetR repression strength read?
A: 0.338

Q: With TCCCGTAGAGTCTCAGAGA as the sequence, how does the TetR repression strength read?
A: 0.257

Q: TCCCCTGCAGTGGGGGAGA was tested. Which TetR repression strength did it give?
A: 0.225

Q: With TCCCCCTGAGTTTATGAGA as the sequence, how does the TetR repression strength read?
A: 0.265

Q: How did the TetR repression strength turn out when TCCCCCCCAGTCGATGAGA was run?
A: 0.409

Q: How did the TetR repression strength turn out when TCCCTATCAGTAACTGAGA was run?
A: 0.474

Q: With TCCCCGAAAGTGGTTGAGA as the sequence, how does the TetR repression strength read?
A: 0.272

Q: How did the TetR repression strength turn out when TCCCGTGGAGTGCACGAGA was run?
A: 0.315

Q: Which TetR repression strength does the source give for TCCCTCCTAGTGCGAGAGA here?
A: 0.151

Q: TCCCAGTGAGTTCGCGAGA was tested. Which TetR repression strength did it give?
A: 0.402

Q: Which TetR repression strength does the source give for TCCCATGTAGTATGCGAGA here?
A: 0.327

Q: For TCCCCTTCAGTGGAGGAGA, which TetR repression strength is on record?
A: 0.65

Q: TCCCGTCGAGTTAGTGAGA was tested. Which TetR repression strength did it give?
A: 0.366

Q: TCCCACGGAGTCGCGGAGA was tested. Which TetR repression strength did it give?
A: 0.172

Q: For TCCCTAGCAGTCTTCGAGA, which TetR repression strength is on record?
A: 0.495

Q: TCCCTTGGAGTGATAGAGA was tested. Which TetR repression strength did it give?
A: 0.384

Q: How did the TetR repression strength turn out when TCCCTACGAGTCCTCGAGA was run?
A: 1.14

Q: With TCCCAGACAGTGATAGAGA as the sequence, how does the TetR repression strength read?
A: 0.384

Q: Which TetR repression strength does the source give for TCCCTCAGAGTGGACGAGA here?
A: 0.314

Q: TCCCAGCTAGTGAACGAGA was tested. Which TetR repression strength did it give?
A: 0.379

Q: How did the TetR repression strength turn out when TCCCTAGAAGTGACGGAGA was run?
A: 0.153

Q: For TCCCTTTGAGTAAATGAGA, which TetR repression strength is on record?
A: 0.33

Q: With TCCCCTTGAGTATGTGAGA as the sequence, how does the TetR repression strength read?
A: 0.409

Q: How did the TetR repression strength turn out when TCCCGACCAGTGACAGAGA was run?
A: 0.644

Q: For TCCCTTTGAGTTATCGAGA, which TetR repression strength is on record?
A: 0.384

Q: TCCCTCATAGTATTGGAGA was tested. Which TetR repression strength did it give?
A: 0.22

Q: For TCCCTGGCAGTGATGGAGA, which TetR repression strength is on record?
A: 0.189

Q: With TCCCGGGCAGTCCGCGAGA as the sequence, how does the TetR repression strength read?
A: 0.163

Q: For TCCCTATCAGTGATGGAGA, which TetR repression strength is on record?
A: 0.999

Q: How did the TetR repression strength turn out when TCCCGCCGAGTTAAGGAGA was run?
A: 0.19

Q: TCCCACCAAGTACAGGAGA was tested. Which TetR repression strength did it give?
A: 0.186

Q: How did the TetR repression strength turn out when TCCCGAAGAGTAAGTGAGA was run?
A: 0.207

Q: For TCCCTGATAGTGATCGAGA, which TetR repression strength is on record?
A: 0.362

Q: How did the TetR repression strength turn out when TCCCTATGAGTGGCCGAGA was run?
A: 0.402

Q: Which TetR repression strength does the source give for TCCCCTATAGTGGTAGAGA here?
A: 0.84

Q: Which TetR repression strength does the source give for TCCCTGTAAGTCGTGGAGA here?
A: 0.309

Q: Which TetR repression strength does the source give for TCCCTTGGAGTTGAGGAGA here?
A: 0.465

Q: For TCCCACCGAGTGATAGAGA, which TetR repression strength is on record?
A: 1.21

Q: How did the TetR repression strength turn out when TCCCGGACAGTGTGAGAGA was run?
A: 1.2

Q: With TCCCCTGGAGTTGGGGAGA as the sequence, how does the TetR repression strength read?
A: 1.09

Q: With TCCCTCTCAGTTAGTGAGA as the sequence, how does the TetR repression strength read?
A: 0.339

Q: Which TetR repression strength does the source give for TCCCCTCCAGTGAAGGAGA here?
A: 0.572

Q: TCCCAAACAGTGACAGAGA was tested. Which TetR repression strength did it give?
A: 0.622

Q: How did the TetR repression strength turn out when TCCCTTCCAGTGATAGAGA was run?
A: 0.668

Q: TCCCGGTGAGTTGTCGAGA was tested. Which TetR repression strength did it give?
A: 0.355

Q: TCCCTTCAAGTTTCAGAGA was tested. Which TetR repression strength did it give?
A: 0.837

Q: For TCCCCATTAGTGTACGAGA, which TetR repression strength is on record?
A: 0.425

Q: How did the TetR repression strength turn out when TCCCACATAGTCTTTGAGA was run?
A: 0.244

Q: For TCCCCTTAAGTACAGGAGA, which TetR repression strength is on record?
A: 0.72

Q: With TCCCCCGGAGTACGTGAGA as the sequence, how does the TetR repression strength read?
A: 0.187

Q: For TCCCGCTGAGTTACGGAGA, which TetR repression strength is on record?
A: 0.652

Q: TCCCGATCAGTGATGGAGA was tested. Which TetR repression strength did it give?
A: 0.482

Q: How did the TetR repression strength turn out when TCCCTGTCAGTGATAGAGA was run?
A: 0.863
